HTR5A ag ctr: activates human HTR5A in OPRM1-OPRD1 agonist counter-screen; HTR5A agonist assay, luminescence, cell-based; P47898; actives 0.61% (n = 340,000); activation, % at 9.3 µM; in the data active means activation mostly above about 9.5%, no sharp cut-off; inactive means mostly below about 7.6%
Target sequence (P47898 whole entry, looked up): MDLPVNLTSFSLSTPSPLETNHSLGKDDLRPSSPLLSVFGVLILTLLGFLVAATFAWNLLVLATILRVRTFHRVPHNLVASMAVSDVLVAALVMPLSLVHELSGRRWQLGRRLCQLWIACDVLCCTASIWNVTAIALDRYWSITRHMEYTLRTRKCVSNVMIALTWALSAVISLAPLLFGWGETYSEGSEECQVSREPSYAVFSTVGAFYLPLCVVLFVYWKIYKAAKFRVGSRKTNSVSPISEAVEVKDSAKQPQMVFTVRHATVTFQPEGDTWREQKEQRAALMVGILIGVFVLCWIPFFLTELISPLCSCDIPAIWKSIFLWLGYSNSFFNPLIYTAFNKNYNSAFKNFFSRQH
MOR-DOR ag: OPRM1-OPRD1 heterodimerization agonism. P35372+P41143. cells, luminescence. activation, % at 9.3 µM. actives 0.3% (n = 340,000). AID 504326; in the data active means activation above about 18%
MsrA inh: inhibitors of bovine MsrA; purified bovine MsrA, absorbance read-out; inhibition, % at 15.5 µM; actives 0.75% (n = 360,000)
bovine MsrA act: activates bovine MsrA enzyme | purified bovine MsrA, absorbance read-out | actives 0.3% (n = 360,000) | AID 602163 | activation, % at 10.6 µM; in the data active means activation above about 7.5%
HTR5A inv ag: inverse agonist of human HTR5A in OPRM1-OPRD1 counter-screen. P47898. HTR5A cell line, luminescence, inverse agonism. inhibition, % at 9.3 µM. actives 0.083% (n = 340,000); in the data active means inhibition mostly above about 23%, no sharp cut-off; inactive means mostly below about 18%
OPRM1-OPRD1 inv: inverse agonists of human mu-delta opioid receptor heterodimerization; AID 504357; inhibition, % at 9.3 µM; actives 0.21% (n = 340,000); cell-based MOR-DOR heterodimer luminescence, inverse agonism; in the data active means inhibition above about 22%, passing the limit was not always enough
MsrA inh confirm: confirmation of bovine MsrA inhibitors | shares compounds with MsrA inh | purified bovine MsrA, absorbance read-out | inhibition, % at 15.5 µM | actives 41% (n = 2,300) | AID 651822;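 further: coupled to thioredoxin reductase with NADPH and selenocystamine and DMSO as substrate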
Numbers stand for hits; n = inactive; x = no result shown. A selection: hits, their analogues and other compounds. The true share with any hit is near 1.9%. Unless noted, no stated cut-off is given here; in the data, active means inhibition above about 4.5%; inactive means the rest.

SMILES	HTR5A ag ctr	MOR-DOR ag	MsrA inh	bovine MsrA act	HTR5A inv ag	OPRM1-OPRD1 inv	MsrA inh confirm
COc1ccc(-c2cc(=Nc3ccccc3)c3cc(C)ccc3o2)cc1	n	n	n	n	n	n	x
O=c1[nH]c(=O)n(-c2cccc(Cl)c2)c(O)c1C=NCCCN1CCOCC1	n	n	12.8	n	n	n	6.8
CCOC(=O)CNC(=O)N1Cc2cc(-c3cccc(F)c3)ccc2-n2nncc2C1	x	x	n	n	x	x	x
COc1ccc(CC(=O)C2C(=O)N(C)c3ccccc32)cc1OC (stereo not drawn)	n	n	4.9	n	n	n	n
Cc1c(N=Cc2c(O)n(Cc3ccc(F)cc3)c(=O)[nH]c2=O)c(=O)n(-c2ccccc2)n1C	n	n	4.9	n	n	n	n
O=C(NCC1=C(c2cccc3ccccc23)C[C@@H]2CC[C@H]1N2Cc1ccco1)c1cccs1	x	x	n	n	x	x	x
Cc1cc(C)c(S(=O)(=O)N2Cc3ccccc3-n3nncc3C2)c(C)c1	x	x	n	n	x	x	x
COc1cc(/C=C/[N+](=O)[O-])ccc1O	n	n	5.5	n	n	n	4.7
COc1ccc(CC(=O)N2CCN(C)CC2)cc1OC	n	n	n	n	n	n	x
COc1ccc(C=C2C(=O)NC(=S)NC2=O)cc1OC	n	n	n	n	n	n	x
C[C@H]1COc2cc(N3CCN(C)CC3)ccc2S(=O)(=O)N1	x	x	n	n	x	x	x
O=C(Cc1cc(=O)oc2cc(O)ccc12)NN=Cc1ccc(N(CCCl)CCCl)cc1	n	n	7.3	n	n	n	6.1
C=CCn1c(O)c(/C=C/C=Nc2ccccc2)c(=O)[nH]c1=O	n	n	5.7	n	n	n	n
O=C(NCP(=O)(Oc1ccccc1)Oc1ccccc1)OCc1ccccc1	x	x	n	n	x	x	x
O=c1[nH]c(=S)n(Cc2ccc(F)cc2)c(O)c1C=NCc1cccnc1	n	n	4.8	n	n	n	n
O=C(NN=Cc1ccc(N(CCCl)CCCl)cc1)c1cc(=O)[nH]c(=O)[nH]1	n	n	n	n	n	n	x
CCOc1cc(C=C2C(=O)NC(=S)NC2=O)ccc1O	n	n	4.8	n	n	n	n
COc1ccc(-n2nnnc2C(c2ccccc2OC(F)(F)F)N2CCC3(CC2)C(=O)NCN3c2ccccc2)cc1 (stereo not drawn)	x	x	n	n	x	x	x
Cc1ccc(-n2c(O)c(C=NCCN3CCOCC3)c(=O)[nH]c2=O)cc1	n	n	n	n	n	n	x
NC(Cc1ccc(F)cc1)c1csc(Nc2ccccn2)n1 (stereo not drawn)	x	x	n	n	x	x	x
COc1ccc(-c2cc(=NCCC(=O)O)c3cc(C)ccc3o2)cc1	n	n	4.8	n	n	n	4.6
C/C=C1\NC(=O)[C@H](C)NC(=O)[C@@H](NC(=O)[C@H](Cc2ccc(O)cc2)NC(=O)[C@@H](NC(=O)/C(C)=C/C)C(C)C)[C@@H](C)OC(=O)[C@H](CCCc2ccc(O)cc2)NC(=O)[C@@H](CCC(=O)O)NC1=O	x	x	n	n	x	x	x
CCOC(=O)c1cc(C(O)(C(=O)OC)C(F)(F)F)c(/N=C/N(C)C)o1 (stereo not drawn)	n	n	6.8	n	n	n	n
C[C@H]1CN([C@@H](C)CO)C(=O)CCCn2nncc2CO[C@H]1CN(C)C(=O)Oc1ccc2ccccc2c1	x	x	n	n	x	x	x
c1ccc(CN2COC3CCCCCC32)cc1 (stereo not drawn)	x	x	x	n	x	x	x
C[C@@H]1COc2cccc(N3CCN(C)CC3)c2S(=O)(=O)N1	x	x	n	n	x	x	x
CCn1nc(/C=C/c2ccccc2)nc2c(=O)n(C)c(=O)nc1-2	x	x	5.3	n	x	x	4.6
O=C1NCN(c2ccccc2)C12CCN(C(c1ccccc1OC(F)(F)F)c1nnnn1C1CCCC1)CC2 (stereo not drawn)	x	x	n	n	x	x	x

From PubChem BioAssay
